Consider 39 sequences from article PMC7862700, “An all-to-all approach to the identification of sequence-specific readers for epigenetic DNA modifications on cytosine”.

Chain of ELF4 (Q99607 whole entry, the tested form may be a part): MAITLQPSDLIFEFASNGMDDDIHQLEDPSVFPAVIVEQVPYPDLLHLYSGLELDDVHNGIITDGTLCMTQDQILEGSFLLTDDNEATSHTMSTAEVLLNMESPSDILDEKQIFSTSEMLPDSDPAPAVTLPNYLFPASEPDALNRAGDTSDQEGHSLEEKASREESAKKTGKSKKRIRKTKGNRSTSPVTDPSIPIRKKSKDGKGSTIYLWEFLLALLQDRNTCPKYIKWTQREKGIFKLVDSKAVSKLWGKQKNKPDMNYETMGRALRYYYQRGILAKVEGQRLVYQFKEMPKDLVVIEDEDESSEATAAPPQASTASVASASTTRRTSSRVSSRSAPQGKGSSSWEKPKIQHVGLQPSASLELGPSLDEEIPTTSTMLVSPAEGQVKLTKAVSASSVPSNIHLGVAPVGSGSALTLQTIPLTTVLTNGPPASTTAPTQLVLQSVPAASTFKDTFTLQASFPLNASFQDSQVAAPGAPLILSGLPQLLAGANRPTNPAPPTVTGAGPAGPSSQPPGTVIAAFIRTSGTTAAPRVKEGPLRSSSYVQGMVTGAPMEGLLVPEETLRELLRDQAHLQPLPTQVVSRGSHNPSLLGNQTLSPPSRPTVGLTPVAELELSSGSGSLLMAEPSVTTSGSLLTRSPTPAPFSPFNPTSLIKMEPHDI

The first assay concerns the target ELF4 (Homo sapiens, UniProt Q99607 1-663). Kind of assay: DAPPL (digital affinity profiling via proximity ligation, sequencing); 10 mM Tris-HCl pH 7.5, 50 mM NaCl, 1 mM DTT, 4% glycerol, room temperature, 30 min; GST-TFs on glutathione beads, 16-mer random dsDNA library, 0.1% formaldehyde crosslink after washing; high values mean tight binding. The conditions noted are these: protein: recombinant; tags: N-terminal GST; dsDNA, one strand shown. An outline of the steps:
(§1)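 Human transcription factors were made in yeast as GST fusions, captured on glutathione beads and barcoded with DNA. With a tag-only sample included, the pool was incubated with 200 nmole of a random double-stranded 16-mer DNA library in Tris/NaCl/DTT/glycerol buffer at room temperature for 30 min, then crosslinked with 0.1% formaldehyde after washing, ligated by proximity, amplified and sequenced. For binding signal, each hexamer's read frequency for a factor is divided by its frequency for the tag-only sample.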
On to GACCTC, for which the binding signal is 1.4 fold enrichment (6-mer frequency, TF over GST control).

In the case of CGTTCC, the binding signal was 1.47 fold enrichment (6-mer frequency, TF over GST control).

In the case of ACTGGC, the binding signal is 1.16 fold enrichment (6-mer frequency, TF over GST control).

Turning to ATGGAC, the binding signal is 1.2 fold enrichment (6-mer frequency, TF over GST control).

Take CAATTG: the binding signal was 1.27 fold enrichment (6-mer frequency, TF over GST control).

With TGCCGA, the binding signal is 1.19 fold enrichment (6-mer frequency, TF over GST control).

For ACTCAC, the binding signal was 1.24 fold enrichment (6-mer frequency, TF over GST control).

Turning to GCCTCA, the binding signal is 1.2 fold enrichment (6-mer frequency, TF over GST control).

With CGACCC, the binding signal is 1.31 fold enrichment (6-mer frequency, TF over GST control).

As for CCACGC, the binding signal is 1.22 fold enrichment (6-mer frequency, TF over GST control).

As to TGTTCA, the binding signal was 1.21 fold enrichment (6-mer frequency, TF over GST control).

Turning to GAAAAA, the binding signal was 1.17 fold enrichment (6-mer frequency, TF over GST control).

As for TGTACA, the binding signal was 1.36 fold enrichment (6-mer frequency, TF over GST control).

On to CGTCCT, for which the binding signal was 1.44 fold enrichment (6-mer frequency, TF over GST control).

As to GAAGCA, the binding signal was 1.27 fold enrichment (6-mer frequency, TF over GST control).

Take ACTGCC: the binding signal is 1.39 fold enrichment (6-mer frequency, TF over GST control).

With TGCGTA, the binding signal was 1.08 fold enrichment (6-mer frequency, TF over GST control).

Turning to CGCGTC, the binding signal was 1.19 fold enrichment (6-mer frequency, TF over GST control).

Consider CCGACA, for which the binding signal was 1.13 fold enrichment (6-mer frequency, TF over GST control).

GCGTTC: the binding signal was 1.1 fold enrichment (6-mer frequency, TF over GST control).

For GTACAT, the binding signal was 1.36 fold enrichment (6-mer frequency, TF over GST control).

Consider CGACAT, for which the binding signal was 1.32 fold enrichment (6-mer frequency, TF over GST control).

For the sequence CCTGCA, the binding signal was 1.3 fold enrichment (6-mer frequency, TF over GST control).

Turning to TGCAAC, the binding signal is 1.3 fold enrichment (6-mer frequency, TF over GST control).

TGCCCC: the binding signal was 1.26 fold enrichment (6-mer frequency, TF over GST control).

For TGACAT, the binding signal is 1.24 fold enrichment (6-mer frequency, TF over GST control).

For CCGTAC, the binding signal is 1.26 fold enrichment (6-mer frequency, TF over GST control).

In the case of TGAAAC, the binding signal is 1.27 fold enrichment (6-mer frequency, TF over GST control).

Turning to ACTGCG, the binding signal is 1.28 fold enrichment (6-mer frequency, TF over GST control).

In the case of CCCTCA, the binding signal was 1.28 fold enrichment (6-mer frequency, TF over GST control).

As for TGACCA, the binding signal was 1.29 fold enrichment (6-mer frequency, TF over GST control).

Take TCTGAC: the binding signal is 1.35 fold enrichment (6-mer frequency, TF over GST control).

For ACGAAC, the binding signal is 1.22 fold enrichment (6-mer frequency, TF over GST control).

For GAAGTT, the binding signal was 1.61 fold enrichment (6-mer frequency, TF over GST control).

Regarding CCGGCA, the binding signal is 1.28 fold enrichment (6-mer frequency, TF over GST control).

For ACCGTC, the binding signal is 1.17 fold enrichment (6-mer frequency, TF over GST control).

Consider CTGCCA, for which the binding signal was 1.25 fold enrichment (6-mer frequency, TF over GST control).

As for GTCTCT, the binding signal is 1.33 fold enrichment (6-mer frequency, TF over GST control).

With GAAACT, the binding signal is 1.24 fold enrichment (6-mer frequency, TF over GST control).

The target of the next assay is T1, ELK4 (Homo sapiens, UniProt P28324-2 1-405).
T1 sequence: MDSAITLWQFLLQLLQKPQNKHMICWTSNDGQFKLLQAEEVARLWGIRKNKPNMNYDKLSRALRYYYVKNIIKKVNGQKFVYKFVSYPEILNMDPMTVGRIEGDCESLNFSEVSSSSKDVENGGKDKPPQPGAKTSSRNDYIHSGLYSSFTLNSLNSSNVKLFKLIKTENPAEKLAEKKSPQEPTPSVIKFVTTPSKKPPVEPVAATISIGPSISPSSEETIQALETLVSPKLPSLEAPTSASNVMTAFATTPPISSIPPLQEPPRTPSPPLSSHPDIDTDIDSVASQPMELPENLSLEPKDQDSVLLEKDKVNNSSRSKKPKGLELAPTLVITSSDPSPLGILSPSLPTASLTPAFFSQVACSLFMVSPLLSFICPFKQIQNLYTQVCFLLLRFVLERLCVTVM
The assay is described as above. The conditions noted are these: protein: recombinant; tags: N-terminal GST; dsDNA, one strand shown. The gist of the method: as §1
As for GACCTC, the binding signal is 1.38 fold enrichment (6-mer frequency, TF over GST control).

For the sequence CGTTCC, the binding signal was 1.31 fold enrichment (6-mer frequency, TF over GST control).

In the case of ACTGGC, the binding signal was 1.25 fold enrichment (6-mer frequency, TF over GST control).

Take ATGGAC: the binding signal was 1.17 fold enrichment (6-mer frequency, TF over GST control).

As for CAATTG, the binding signal was 1.04 fold enrichment (6-mer frequency, TF over GST control).

In the case of TGCCGA, the binding signal is 1.14 fold enrichment (6-mer frequency, TF over GST control).

Regarding ACTCAC, the binding signal was 1.18 fold enrichment (6-mer frequency, TF over GST control).

For GCCTCA, the binding signal was 1.13 fold enrichment (6-mer frequency, TF over GST control).

On to CGACCC, for which the binding signal was 1.17 fold enrichment (6-mer frequency, TF over GST control).

As for CCACGC, the binding signal is 1.19 fold enrichment (6-mer frequency, TF over GST control).

Take TGTTCA: the binding signal was 1.28 fold enrichment (6-mer frequency, TF over GST control).

Turning to GAAAAA, the binding signal was 1.09 fold enrichment (6-mer frequency, TF over GST control).

As to TGTACA, the binding signal is 1.17 fold enrichment (6-mer frequency, TF over GST control).

CGTCCT: the binding signal is 1.4 fold enrichment (6-mer frequency, TF over GST control).

For the sequence GAAGCA, the binding signal was 1.2 fold enrichment (6-mer frequency, TF over GST control).

Regarding ACTGCC, the binding signal was 1.31 fold enrichment (6-mer frequency, TF over GST control).

Consider TGCGTA, for which the binding signal is 1.27 fold enrichment (6-mer frequency, TF over GST control).

For the sequence CGCGTC, the binding signal is 1.48 fold enrichment (6-mer frequency, TF over GST control).

For CCGACA, the binding signal was 1.14 fold enrichment (6-mer frequency, TF over GST control).

For GCGTTC, the binding signal is 1.02 fold enrichment (6-mer frequency, TF over GST control).

For the sequence GTACAT, the binding signal was 1.23 fold enrichment (6-mer frequency, TF over GST control).

With CGACAT, the binding signal is 1.3 fold enrichment (6-mer frequency, TF over GST control).

For CCTGCA, the binding signal is 1.27 fold enrichment (6-mer frequency, TF over GST control).

With TGCAAC, the binding signal is 1.46 fold enrichment (6-mer frequency, TF over GST control).

TGCCCC: the binding signal is 1.51 fold enrichment (6-mer frequency, TF over GST control).

Turning to TGACAT, the binding signal is 1.3 fold enrichment (6-mer frequency, TF over GST control).

In the case of CCGTAC, the binding signal is 1.36 fold enrichment (6-mer frequency, TF over GST control).

As for TGAAAC, the binding signal is 1.18 fold enrichment (6-mer frequency, TF over GST control).

In the case of ACTGCG, the binding signal is 1.06 fold enrichment (6-mer frequency, TF over GST control).

Consider CCCTCA, for which the binding signal was 1.11 fold enrichment (6-mer frequency, TF over GST control).

Consider TGACCA, for which the binding signal is 1.29 fold enrichment (6-mer frequency, TF over GST control).

As for TCTGAC, the binding signal is 1.25 fold enrichment (6-mer frequency, TF over GST control).

ACGAAC: the binding signal is 1.18 fold enrichment (6-mer frequency, TF over GST control).

For the sequence GAAGTT, the binding signal was 1.52 fold enrichment (6-mer frequency, TF over GST control).

Take CCGGCA: the binding signal is 1.24 fold enrichment (6-mer frequency, TF over GST control).

In the case of ACCGTC, the binding signal was 1.17 fold enrichment (6-mer frequency, TF over GST control).

Take CTGCCA: the binding signal is 1.33 fold enrichment (6-mer frequency, TF over GST control).

On to GTCTCT, for which the binding signal was 1.18 fold enrichment (6-mer frequency, TF over GST control).

On to GAAACT, for which the binding signal is 1.14 fold enrichment (6-mer frequency, TF over GST control).

For a further assay, the target named is T2, ETV2 (Homo sapiens, UniProt O00321 1-342).
T2 sequence: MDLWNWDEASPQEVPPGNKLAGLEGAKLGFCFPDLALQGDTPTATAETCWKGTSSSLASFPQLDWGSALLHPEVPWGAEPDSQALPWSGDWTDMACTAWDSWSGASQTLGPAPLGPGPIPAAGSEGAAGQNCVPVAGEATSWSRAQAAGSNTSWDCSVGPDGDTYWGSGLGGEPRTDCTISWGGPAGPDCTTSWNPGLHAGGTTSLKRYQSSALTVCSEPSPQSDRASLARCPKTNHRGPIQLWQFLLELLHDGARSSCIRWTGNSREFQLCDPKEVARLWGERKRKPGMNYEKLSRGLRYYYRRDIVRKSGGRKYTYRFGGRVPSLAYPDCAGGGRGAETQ
The description is as above. Conditions: protein: recombinant; tags: N-terminal GST; dsDNA, one strand shown. The gist of the method:
as §1
For GACCTC, the binding signal is 1.51 fold enrichment (6-mer frequency, TF over GST control).

Regarding CGTTCC, the binding signal is 1.33 fold enrichment (6-mer frequency, TF over GST control).

On to ACTGGC, for which the binding signal is 1.11 fold enrichment (6-mer frequency, TF over GST control).

On to ATGGAC, for which the binding signal is 1.33 fold enrichment (6-mer frequency, TF over GST control).

As to CAATTG, the binding signal is 1.16 fold enrichment (6-mer frequency, TF over GST control).

For the sequence TGCCGA, the binding signal was 1.08 fold enrichment (6-mer frequency, TF over GST control).

Turning to ACTCAC, the binding signal is 1.24 fold enrichment (6-mer frequency, TF over GST control).

Take GCCTCA: the binding signal is 1.12 fold enrichment (6-mer frequency, TF over GST control).

In the case of CGACCC, the binding signal is 1.39 fold enrichment (6-mer frequency, TF over GST control).

Take CCACGC: the binding signal is 1.14 fold enrichment (6-mer frequency, TF over GST control).

For the sequence TGTTCA, the binding signal was 1.07 fold enrichment (6-mer frequency, TF over GST control).

With GAAAAA, the binding signal is 1.15 fold enrichment (6-mer frequency, TF over GST control).

TGTACA: the binding signal was 1.19 fold enrichment (6-mer frequency, TF over GST control).

Regarding CGTCCT, the binding signal is 1.66 fold enrichment (6-mer frequency, TF over GST control).

Consider GAAGCA, for which the binding signal was 1.37 fold enrichment (6-mer frequency, TF over GST control).

As for ACTGCC, the binding signal is 1.16 fold enrichment (6-mer frequency, TF over GST control).

Consider TGCGTA, for which the binding signal was 1.21 fold enrichment (6-mer frequency, TF over GST control).

Consider CGCGTC, for which the binding signal was 1.35 fold enrichment (6-mer frequency, TF over GST control).

In the case of CCGACA, the binding signal is 1.32 fold enrichment (6-mer frequency, TF over GST control).

In the case of GCGTTC, the binding signal was 1.23 fold enrichment (6-mer frequency, TF over GST control).

As to GTACAT, the binding signal was 1.22 fold enrichment (6-mer frequency, TF over GST control).

Take CGACAT: the binding signal is 1.26 fold enrichment (6-mer frequency, TF over GST control).

With CCTGCA, the binding signal was 1.22 fold enrichment (6-mer frequency, TF over GST control).

Consider TGCAAC, for which the binding signal was 1.31 fold enrichment (6-mer frequency, TF over GST control).

Turning to TGCCCC, the binding signal is 1.21 fold enrichment (6-mer frequency, TF over GST control).

As to TGACAT, the binding signal is 1.18 fold enrichment (6-mer frequency, TF over GST control).

With CCGTAC, the binding signal is 1.42 fold enrichment (6-mer frequency, TF over GST control).

On to TGAAAC, for which the binding signal was 1.4 fold enrichment (6-mer frequency, TF over GST control).

Take ACTGCG: the binding signal is 1.42 fold enrichment (6-mer frequency, TF over GST control).

Consider CCCTCA, for which the binding signal is 1.29 fold enrichment (6-mer frequency, TF over GST control).

Regarding TGACCA, the binding signal was 1.17 fold enrichment (6-mer frequency, TF over GST control).

On to TCTGAC, for which the binding signal was 1.16 fold enrichment (6-mer frequency, TF over GST control).

As to ACGAAC, the binding signal was 1.18 fold enrichment (6-mer frequency, TF over GST control).

Turning to GAAGTT, the binding signal was 1.58 fold enrichment (6-mer frequency, TF over GST control).

Consider CCGGCA, for which the binding signal was 1.28 fold enrichment (6-mer frequency, TF over GST control).

On to ACCGTC, for which the binding signal is 1.29 fold enrichment (6-mer frequency, TF over GST control).

With CTGCCA, the binding signal was 1.03 fold enrichment (6-mer frequency, TF over GST control).

Consider GTCTCT, for which the binding signal was 1.24 fold enrichment (6-mer frequency, TF over GST control).

GAAACT: the binding signal was 1.12 fold enrichment (6-mer frequency, TF over GST control).
